Measurements from PubChem BioAssay AID1159580 (chemical genetic matrix, 2015).
Screen size: about 5,500 compounds; about 2,000 (36%) were called active. Another 18% or so got no clear call; they are omitted. Cut-off read from the data, not from the text of the source: active = normalized growth mostly below about 0.91 (no sharp cut-off); inconclusive = no clear call, values can overlap the other calls; inactive = mostly above about 0.92. The list shows a part of the results.

Test: chemical genetic growth profiling, strain panel (AID 1159580);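 note: tested at 20 µM; growth read once vehicle control cultures reached saturation at 30 °C; 1 = growth at the plate median or of vehicle wells; lower values mean less growth of the strain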
Conditions: growth OD

Measured: normalized growth

CC(C)=CCc1c(O)cc(C)oc1=O
inactive: S. cerevisiae deletion strains, locus YBR021W, strain FUR4, stronger effect = lower value 1.01 | S. cerevisiae deletion strains, locus YBR229C, strain ROT2, stronger effect = lower value 0.99 | S. cerevisiae deletion strains, locus YCL029C, strain bik1, stronger effect = lower value 0.97 | S. cerevisiae deletion strains, locus YDL035C, strain GPR1, stronger effect = lower value 1.11 | S. cerevisiae deletion strains, locus YDL074C, strain BRE1, stronger effect = lower value 1.12 | S. cerevisiae deletion strains, locus YDL101C, strain DUN1, stronger effect = lower value 0.998 | S. cerevisiae deletion strains, locus YDL185W, strain tfp1, stronger effect = lower value 0.961 | S. cerevisiae deletion strains, locus YDL192W, strain arf1, stronger effect = lower value 1.01 | S. cerevisiae deletion strains, locus YDR101C, strain arx1, stronger effect = lower value 1.01 | S. cerevisiae deletion strains, locus YDR150W, strain NUM1, stronger effect = lower value 1.01 | S. cerevisiae deletion strains, locus YDR162C, strain NBP2, stronger effect = lower value 1.03 | S. cerevisiae deletion strains, locus YDR318W, strain mcm21, stronger effect = lower value 0.986 | S. cerevisiae deletion strains, locus YDR388W, stronger effect = lower value 0.994 | S. cerevisiae deletion strains, locus YDR502C, strain sam2, stronger effect = lower value 0.995 | S. cerevisiae deletion strains, locus YEL061C, strain CIN8, stronger effect = lower value 1.03 | S. cerevisiae deletion strains, locus YER110C, stronger effect = lower value 0.982 | S. cerevisiae deletion strains, locus YER155C, strain BEM2, stronger effect = lower value 0.963 | S. cerevisiae deletion strains, locus YER167W, strain BCK2, stronger effect = lower value 0.991 | S. cerevisiae deletion strains, locus YGL078C, strain dbp3, stronger effect = lower value 0.981 | S. cerevisiae deletion strains, locus YGL086W, strain mad1, stronger effect = lower value 1.01 | S. cerevisiae deletion strains, locus YGL248W, strain PDE1, stronger effect = lower value 1.03 | S. cerevisiae deletion strains, locus YGR135W, strain pre9, stronger effect = lower value 1 | S. cerevisiae deletion strains, locus YGR252W, strain gcn5, stronger effect = lower value 1.03 | S. cerevisiae deletion strains, locus YHR079C, strain IRE1 (second series), stronger effect = lower value 0.962 | S. cerevisiae deletion strains, locus YHR094C, strain hxt1, stronger effect = lower value 0.978 | S. cerevisiae deletion strains, locus YHR129C, strain ARP1, stronger effect = lower value 1.02 | S. cerevisiae deletion strains, locus YHR200W, strain rpn10, stronger effect = lower value 0.975 | S. cerevisiae deletion strains, locus YIL066C, strain RNR3, stronger effect = lower value 1 | S. cerevisiae deletion strains, locus YIL073C, strain SPO22, stronger effect = lower value 1.08 | S. cerevisiae deletion strains, locus YIL125W, strain kgd1, stronger effect = lower value 0.981 | S. cerevisiae deletion strains, locus YIR030C, strain dcg1, stronger effect = lower value 0.991 | S. cerevisiae deletion strains, locus YJL095W, strain BCK1, stronger effect = lower value 1.04 | S. cerevisiae deletion strains, locus YJL134W, strain LCB3, stronger effect = lower value 0.988 | S. cerevisiae deletion strains, locus YJL168C, strain set2, stronger effect = lower value 0.967 | S. cerevisiae deletion strains, locus YJL187C, strain SWE1 (second series), stronger effect = lower value 1 | S. cerevisiae deletion strains, locus YJR043C, strain POL32, stronger effect = lower value 1.08 | S. cerevisiae deletion strains, locus YKL009W, strain mrt4, stronger effect = lower value 1.01 | S. cerevisiae deletion strains, locus YKL068W, stronger effect = lower value 0.98 | S. cerevisiae deletion strains, locus YKL085W, strain MDH1 (second series), stronger effect = lower value 0.972 | S. cerevisiae deletion strains, locus YKL085W, strain MDH1, stronger effect = lower value 0.972 | S. cerevisiae deletion strains, locus YKL190W, strain CNB1, stronger effect = lower value 1.02 | S. cerevisiae deletion strains, locus YKR001C, strain vps1, stronger effect = lower value 1.03 | S. cerevisiae deletion strains, locus YLR039C, strain RIC1, stronger effect = lower value 1.21 | S. cerevisiae deletion strains, locus YLR058C, strain SHM2, stronger effect = lower value 1.01 | S. cerevisiae deletion strains, locus YLR102C, strain apc9, stronger effect = lower value 0.953 | S. cerevisiae deletion strains, locus YLR262C, strain YPT6, stronger effect = lower value 1.19 | S. cerevisiae deletion strains, locus YLR268W, strain sec22, stronger effect = lower value 0.999 | S. cerevisiae deletion strains, locus YLR330W, strain CHS5, stronger effect = lower value 1.01 | S. cerevisiae deletion strains, locus YLR371W, strain rom2, stronger effect = lower value 0.983 | S. cerevisiae deletion strains, locus YLR418C, strain cdc73, stronger effect = lower value 0.987 | S. cerevisiae deletion strains, locus YML016C, strain PPZ1, stronger effect = lower value 0.982 | S. cerevisiae deletion strains, locus YML032C, strain rad52, stronger effect = lower value 0.994 | S. cerevisiae deletion strains, locus YML124C, strain tub3, stronger effect = lower value 0.973 | S. cerevisiae deletion strains, locus YMR078C, strain ctf18, stronger effect = lower value 0.98 | S. cerevisiae deletion strains, locus YMR223W, strain ubp8, stronger effect = lower value 0.99 | S. cerevisiae deletion strains, locus YMR307W, strain GAS1, stronger effect = lower value 1.13 | S. cerevisiae deletion strains, locus YNL067W, strain RPL9B, stronger effect = lower value 1.02 | S. cerevisiae deletion strains, locus YNL128W, strain TEP1, stronger effect = lower value 1.01 | S. cerevisiae deletion strains, locus YNL233W, strain BNI4, stronger effect = lower value 1.05 | S. cerevisiae deletion strains, locus YNL250W, strain rad50, stronger effect = lower value 0.94 | S. cerevisiae deletion strains, locus YNL271C, strain bni1, stronger effect = lower value 0.986 | S. cerevisiae deletion strains, locus YNL298W, strain CLA4, stronger effect = lower value 0.981 | S. cerevisiae deletion strains, locus YNL307C, strain MCK1, stronger effect = lower value 1 | S. cerevisiae deletion strains, locus YNL322C, strain KRE1, stronger effect = lower value 0.995 | S. cerevisiae deletion strains, locus YNR052C, strain pop2, stronger effect = lower value 0.99 | S. cerevisiae deletion strains, locus YOL006C, strain TOP1, stronger effect = lower value 1.26 | S. cerevisiae deletion strains, locus YOL012C, strain htz1 0.881 | S. cerevisiae deletion strains, locus YOL147C, strain pex11, stronger effect = lower value 0.973 | S. cerevisiae deletion strains, locus YOR061W, strain CKA2, stronger effect = lower value 0.991 | S. cerevisiae deletion strains, locus YOR069W, strain VPS5, stronger effect = lower value 0.989 | S. cerevisiae deletion strains, locus YOR136W, strain idh2, stronger effect = lower value 0.972 | S. cerevisiae deletion strains, locus YOR144C, strain elg1, stronger effect = lower value 0.964 | S. cerevisiae deletion strains, locus YOR184W, strain ser1, stronger effect = lower value 1.07 | S. cerevisiae deletion strains, locus YOR316C, strain cot1, stronger effect = lower value 0.971 | S. cerevisiae deletion strains, locus YPL055C, strain LGE1, stronger effect = lower value 1.1 | S. cerevisiae deletion strains, locus YPL241C, strain CIN2, stronger effect = lower value 0.997 | S. cerevisiae deletion strains, locus YPR119W, strain clb2, stronger effect = lower value 0.963 | S. cerevisiae deletion strains, locus YPR141C, strain kar3, stronger effect = lower value 0.954 | S. cerevisiae deletion strains, locus YPR163C, strain tif3, stronger effect = lower value 0.995 | S. cerevisiae deletion strains, locus YPR167C, strain met16, stronger effect = lower value 0.995 | S. cerevisiae deletion strains, strain wtn01, stronger effect = lower value 1.01 | S. cerevisiae strains, strain wild type, stronger effect = lower value 1.04
